# Laboratory results published in the supplement of paper PMC12532568.
# Where a name gives a salt, the structure may show the parent alone.
# Tested on: Danio rerio larvae Tg(actc1b:ZsGreen-LC3), 3 dpf
# Assay: LC3 puncta relative area vs vehicle, with NH4Cl (autophagic flux) (log2 fold change); higher = more autophagy
# Settings: 10 µM; treatment time 16 h; NH4Cl: + 100 mM, 4 h
# Procedure: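 Transgenic Tg(actc1b:ZsGreen-map1lc3) zebrafish larvae (2 dpf) were treated for 16 h with Tocris library compounds at 10 µM (n = 12 larvae per compound). Skeletal-muscle LC3 puncta area relative to body area was measured by high-content confocal imaging before and after 4 h of 100 mM NH4Cl (autophagic flux), normalised to vehicle (DMSO), and reported as log2 fold change.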
row,SMILES,LC3 puncta (log2)
1,CN1[C@@H]2CC[C@H]1C[C@@H](OC(=O)c1cc(Cl)cc(Cl)c1)C2,0.686
2,Cc1nc(N)sc1CCN [Amthamine dihydrobromide],0.697
3,CC(N)Cc1cnc[nH]1 (configuration not stated),0.293
4,c1ccc2sc(C3(N4CCCCC4)CCCCC3)cc2c1 [BTCP maleate],0.575
5,S=C(NC1CCCCC1)N1CCC(c2cnc[nH]2)CC1 [Thioperamide],0.48
6,Cn1cnc(CCN)c1 [N?-Methylhistamine dihydrochloride],0.559
7,N[C@@]1(C(=O)O)CC[C@@H](C(=O)O)C1,0.292
8,CC(C)C[C@H]1C(=O)N2CCC[C@H]2[C@]2(O)O[C@](NC(=O)[C@@H]3C=C4c5cccc6[nH]c(Br)c(c56)C[C@H]4N(C)C3)(C(C)C)C(=O)N12 [Bromocriptine mesylate],0.623
9,c1ccc(CCCN2CCN(CCOC(c3ccccc3)c3ccccc3)CC2)cc1,0.346
10,C=C(C)[C@H]1CN[C@H](C(=O)O)[C@H]1CC(=O)O [Kainic acid],0.23
11,COc1ccc(C(=O)N2CCCC2=O)cc1 [Aniracetam],0.0699
12,O=C(O)Cc1cccnc1C(=O)O [Homoquinolinic acid],0.499
13,O=C(CCCN1CCC2(CC1)C(=O)N(Cc1cccc(F)c1)CN2c1ccccc1)c1ccc(F)cc1 [3'-Fluorobenzylspiperone maleate],1.38
14,CN1C(=O)CCS(=O)(=O)C1c1ccc(Cl)cc1 (configuration not stated) [Chlormezanone],0.287
15,CCCN(C/C=C/I)C1CCc2ccc(O)cc2C1 (configuration not stated) [7-Hydroxy-PIPAT maleate],0.264
16,"c1ccc(CC(c2ccccc2)N2CCCCC2)cc1 (configuration not stated) [(?)-1-(1,2-Diphenylethyl)piperidine maleate]",0.216
17,c1ccc2nc(N3CCNCC3)ccc2c1 [Quipazine dimaleate],0.278
18,"c1ccc(C2CNCc3ccccc32)cc1 (configuration not stated) [4-Phenyl-1,2,3,4-tetrahydroisoquinoline hydrochloride]",0.39
19,CC(C)[C@@]1(NC(=O)[C@@H]2C[C@@H]3c4cccc5[nH]cc(c45)C[C@H]3N(C)C2)O[C@@]2(O)[C@@H]3CCCN3C(=O)[C@H](Cc3ccccc3)N2C1=O [Dihydroergocristine mesylate],0.198
20,COC(=O)[C@@H](N)CCCNC(=N)N[N+](=O)[O-] [L-NAME hydrochloride],0.657
21,CO[C@]12C[C@@H](COC(=O)c3cncc(Br)c3)CN(C)[C@@H]1Cc1cn(C)c3cccc2c13 [Nicergoline],0.397
22,"CN(C(=O)Cc1ccc(Cl)c(Cl)c1)[C@H](CN1CCCC1)c1ccccc1 [ICI 199,441 hydrochloride]",0.486
23,c1ccc2c(c1)[I+]c1ccccc1-2 [Diphenyleneiodonium chloride],0.545
24,C[C@H](N)Cc1cnc[nH]1,0.58
25,O=C1NCN(c2ccccc2)C12CCN(CC1COc3ccccc3O1)CC2 (configuration not stated) [Spiroxatrine],0.649
26,CC[N+](CC)(CCCNC1=CC(=O)C(NCCC[N+](CC)(CC)Cc2ccccc2)=CC1=O)Cc1ccccc1 [Benzoquinonium dibromide],0.386
27,Cc1onc(O)c1C[C@H](N)C(=O)O,0.29
